Bioassay records (PubChem BioAssay)
Hits are enriched below; roughly 1.6% of the tested compounds scored in any of these assays.
Efflux pump mplx – antifungal efflux pump inhibition, Nile Red retention. actives 0.44% (n = 330,000). inhibition, % at 10 µM. AID 485275. S. cerevisiae Candida pump triplex;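 active = plate passing quality check with inhibition over a set limit, or well fluorescence over plate mean plus 4 SD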;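 note: Nile Red retained in pooled yeast measured as flow cytometry median fluorescence; 0% = buffer negative control and 100% = Enniatin B positive control; higher means more Nile Red kept so more efflux inhibition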
GRK2 aptamer HTS – human GRK2 inhibition via aptamer displacement | bead flow cytometry, FAM-aptamer displacement from GRK2 | inhibition of aptamer binding, % at 10 µM | actives 0.59% (n = 330,000);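 active = inhibition of aptamer binding above 40%, roughly 3 SD of noise, on plates passing a quality check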;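 note: median bead fluorescence of bound FAM aptamer so fluorescent compounds give negative values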
Target sequence (P25098 whole entry, looked up): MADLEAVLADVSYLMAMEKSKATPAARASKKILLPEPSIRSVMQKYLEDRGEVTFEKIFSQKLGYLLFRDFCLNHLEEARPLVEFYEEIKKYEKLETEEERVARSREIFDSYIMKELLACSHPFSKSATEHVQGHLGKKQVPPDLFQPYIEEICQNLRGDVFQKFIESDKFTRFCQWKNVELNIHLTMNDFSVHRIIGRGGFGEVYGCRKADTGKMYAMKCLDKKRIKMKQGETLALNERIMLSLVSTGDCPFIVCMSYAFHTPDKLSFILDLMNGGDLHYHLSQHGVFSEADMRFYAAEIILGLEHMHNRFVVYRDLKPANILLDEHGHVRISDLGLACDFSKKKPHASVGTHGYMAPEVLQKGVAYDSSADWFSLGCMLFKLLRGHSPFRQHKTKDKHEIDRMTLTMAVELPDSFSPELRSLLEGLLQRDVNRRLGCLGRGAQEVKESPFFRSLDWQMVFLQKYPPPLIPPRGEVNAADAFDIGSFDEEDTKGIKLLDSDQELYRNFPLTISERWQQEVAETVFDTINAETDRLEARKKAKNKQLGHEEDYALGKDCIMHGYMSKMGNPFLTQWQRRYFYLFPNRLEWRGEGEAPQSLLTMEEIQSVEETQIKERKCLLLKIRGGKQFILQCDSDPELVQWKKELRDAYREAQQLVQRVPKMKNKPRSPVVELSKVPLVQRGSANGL
Yeast superoxide – caloric restriction mimetics inhibiting age-related superoxide in yeast; S. cerevisiae aged cells, superoxide DHE fluorescence; active compounds read low; superoxide response (% of plate mean), % at 10 µM; actives 0.18% (n = 330,000); AID 2690;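 active = superoxide response under a set limit, about three screen SD below normal, cut at about 65% in these data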;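 note: yeast aged for seven days with compound at 30 °C before DHE staining; 100% = average MFI of all compound-treated wells on the plate with controls excluded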
ATG4B inh – inhibitors of human ATG4B cysteine protease | ATG4B cleavage of LC3-PLA2, NBD-HPC fluorescence, 1 h | inhibition, % at 8.33 µM | actives 0.51% (n = 340,000) | AID 504462; in the data active = inhibition above about 40%
Cmpd fluor yeast – compound fluorescence in yeast efflux pump counter-screen; shares compounds with Efflux pump mplx; S. cerevisiae AD/pABC3, flow cytometry; fluorescence ratio to DMSO, % at 10 µM; actives 4% (n = 1,700); AID 588517;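 active = fluorescence ratio to DMSO above its plate's cutoff, the plate mean ratio plus 5 SD, cut at about 210% in these data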;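 note: unstained yeast with no Nile Red so the signal is compound autofluorescence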
Mdr1 pump inh – inhibitors of Candida albicans Mdr1 efflux pump. AID 588518. S. cerevisiae AD/CaMDR1, Nile Red efflux, flow cytometry. inhibition, % at 10 µM. shares compounds with Efflux pump mplx. actives 1% (n = 1,700); in the data active = inhibition above about 26%;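 note: 0% = DMSO vehicle and 100% = reference inhibitor; higher means more Nile Red retained so more efflux inhibition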
Cdr2 pump inh – blocks the Candida albicans Cdr2 efflux pump in yeast | shares compounds with Efflux pump mplx | S. cerevisiae AD/CaCDR2, Nile Red retention, flow cytometry | Nile Red retention ratio vs DMSO, % at 10 µM | actives 4% (n = 1,700) | AID 588520; in the data active = Nile Red retention ratio vs DMSO above about 190%;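 note: higher ratio means more blocking of Cdr2 efflux of the dye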
CaCdr1 efflux inh – blocks the Candida albicans Cdr1 efflux pump in yeast. shares compounds with Efflux pump mplx. actives 1% (n = 1,700). inhibition, % at 10 µM. AID 588522. S. cerevisiae AD/CaCDR1, Nile Red efflux, flow cytometry;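 active = inhibition above the screen-wide mean plus twice its standard deviation, cut at about 32% in these data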
Numbers without * were called inactive; nt = not tested or not shown; + = active, no number.

SMILES	Efflux pump mplx	GRK2 aptamer HTS	Yeast superoxide	ATG4B inh	Cmpd fluor yeast	Mdr1 pump inh	Cdr2 pump inh	CaCdr1 efflux inh
Cc1cc(C)c(S(=O)(=O)c2ccccc2)c(N2CCOCC2)n1	0	4	90	7	nt	nt	nt	nt
CC(=O)NC1(C(F)(F)F)NC(=O)N(c2ccc(F)cc2)C1=O (configuration not stated)	0	1	100	-22	nt	nt	nt	nt
CCCCN1C[C@H](CO)Oc2cccc(F)c2S1(=O)=O	nt	nt	nt	6	nt	nt	nt	nt
Cc1cc(Cl)c2oc(C(=O)NCC(C)(C)N3CCOCC3)c(C)c2c1	0.6*	0	91	5	128	0	102	0
CCCCCCCCCCOC(=O)Cn1c(COc2cccc(C)c2)[n+](C)c2ccccc21	1.0*	nt	112	20	110	0	120	0
COc1ccc(C(C)n2c(C)c3c(C)nnc(C)c3c2C)cc1 (configuration not stated)	6.7*	0	118	1	106	0	103	0
NC1=NC[C@@H](Cc2ccc(O)cc2)N1CCCCC1CCCCC1	1.0*	0	104	-13	111	0	116	0
O=C(c1cc2c(s1)CCCC2)N1CCN(S(=O)(=O)c2ccccc2C(F)(F)F)CC1	6.7*	0	98	9	108	0	106	0
O=C(NOCc1ccccc1)c1coc(-c2ccccc2)n1	1.4*	0	101	2	92	0	96	0
c1ccc(C(c2ccccc2)c2noc(CN3CCC(c4ccncc4)CC3)n2)cc1	5.2*	1	98	4	85	0	87	0
CCOc1ccc(NC(=O)NC2CCCc3ccccc32)cc1 (configuration not stated)	6.5*	2	104	5	103	0	109	0
O=[N+]([O-])c1ccc(N2CCN(c3ccccc3)CC2)nc1	0	0	108	2	nt	nt	nt	nt
Cc1ccc([C@@H]2[C@@H]3C(=O)N(C)C(=O)[C@@H]3[C@@H]3C(=O)Nc4ccccc4C(=O)N23)cc1	0.6*	1	112	-2	95	0	97	0
O=C(Nc1ccc(-c2ccc3nncn3n2)cc1)c1ccc(Br)o1	0	0	111	28	nt	nt	nt	nt
O=C(c1ccncc1)N1CCN(c2ccc(F)cc2)CC1	0	1	95	-10	nt	nt	nt	nt
Cc1cc(C(=O)NC2CC(C)(C)Cc3c2cnn3-c2cccc(F)c2)n(C)n1 (configuration not stated)	0	0	89	0	106	0	123	0
O=C(COc1ccccc1Cl)c1ccc[nH]1	0.7*	3	112	-8	96	0	109	0
COc1ccc(/C=C/C(=O)OCC(=O)Nc2cccc(S(=O)(=O)NC3=NCCCCC3)c2)cc1	0	1	99	-7	nt	nt	nt	nt
O=C(NCc1ccc2c(c1)OCO2)c1ccc(CS(=O)Cc2cccc(Cl)c2)o1 (configuration not stated)	0	0	99	-2	nt	nt	nt	nt
CC(=O)N1CCc2c(sc(NC(=O)Cc3ccc(C)cc3C)c2C#N)C1	0	3	109	13	nt	nt	nt	nt
C=CCn1c(SCC#N)nc2ccccc2c1=O	0.6*	4	116	-6	93	0	106	0
CCOC(=O)c1c(NC(=S)Nc2ccccc2)sc2c1CC(C)(C)SC2	0.5*	0	111	8	202	6	245*	4
CC(C)C(=O)N1CCC2(CC1)Oc1ccc(Cl)cc1C(=O)C21CC(c2ccc(Cl)cc2)=NO1 (configuration not stated)	0	3	88	-1	103	0	121	0
CCCCn1c2nc3ccccc3nc2c2c(=N)oc(C)nc21	nt	nt	nt	-14	nt	nt	nt	nt
Nc1nonc1-n1nnc(C(=O)N/N=C/c2ccccc2)c1CSc1ccccc1	1	3	110	-15	108	0	101	0
CC(=O)c1ccc(S(=O)(=O)Nc2ccc(C(=O)N3CCC3)cc2)cc1	nt	nt	nt	5	nt	nt	nt	nt
Cc1ccccc1-n1c(SCC(=O)N2CCOCC2)nc(O)c(Cc2ccccc2)c1=O	0	0	113	-1	nt	nt	nt	nt
Cn1nnnc1SCc1csc(C2C(C#N)=C(N)OC3=C2C(=O)CCC3)c1 (configuration not stated)	0	0	111	5	nt	nt	nt	nt
